PostGolgi yeast: growth inhibition of a yeast mutant, post-Golgi transport screen; inhibition, % at 10 µM; 98,000 compounds, 0.9% hits; post-Golgi transport phenotypic cell assay;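 note: yeast cells grown in 1536-well plates; yeast grown about 18 h at 30C before absorbance read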
CYP2C19 act: cytochrome P450 2C19 (human) activation | activation factor at 5 µM | P33261 | recombinant CYP2C19, luciferin-H EGE luminescence; stronger effect = higher value; 0 = fully inhibited enzyme, 1 = untreated enzyme | 96,000 tested, under 10 active;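 active = activation factor of at least 2 at 5 µM in the primary screen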;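 note: 0 = wells with 2.5 mM tranylcypromine and 1 = vehicle-only wells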
CYP2C9 inhib: inhibitors of human CYP2C9; CYP2C9 Supersomes, luciferin-H conversion, luminescence; inhibition, % at 5 µM; 96,000 compounds, 20% hits; P11712;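 active = blocking of liver enzyme CYP2C9 beyond about 50% at 5 µM, limit read from the data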
Target sequence (P11712 whole entry, looked up): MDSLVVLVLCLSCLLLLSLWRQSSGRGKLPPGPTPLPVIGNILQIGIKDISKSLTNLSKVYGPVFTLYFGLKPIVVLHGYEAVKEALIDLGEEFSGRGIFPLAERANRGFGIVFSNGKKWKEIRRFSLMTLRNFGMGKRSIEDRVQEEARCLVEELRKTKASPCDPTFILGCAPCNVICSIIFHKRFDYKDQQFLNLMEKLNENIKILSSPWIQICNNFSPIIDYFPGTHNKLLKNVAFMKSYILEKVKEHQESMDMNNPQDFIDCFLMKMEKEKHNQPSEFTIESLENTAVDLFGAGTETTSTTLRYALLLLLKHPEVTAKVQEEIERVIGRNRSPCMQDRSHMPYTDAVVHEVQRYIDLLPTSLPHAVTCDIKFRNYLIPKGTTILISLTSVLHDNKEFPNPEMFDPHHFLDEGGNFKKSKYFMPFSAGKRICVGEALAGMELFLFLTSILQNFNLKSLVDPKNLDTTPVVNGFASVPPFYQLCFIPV
CYP2C19 inhib: human CYP2C19 inhibition. P33261. CYP2C19 Supersomes, luciferin-H EGE luminescence, 30 min. inhibition, % at 5 µM. 96,000 compounds, 21% hits. AID 778;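 active = CYP2C19 inhibition above a set limit at 5 µM in the primary screen, cut at about 50% in these data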;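 note: plate controls were negative control wells for no effect and 2.5 mM tranylcypromine positive control for full effect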
CYP2C9 act: increases human cytochrome P450 2C9 activity; P11712; recombinant CYP2C9, luciferin-H conversion, luminescence; stronger effect = higher value; factor 1 = untreated enzyme, 0 = blocked; activation factor at 5 µM; 96,000 compounds, 1.4% hits;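 active = activation factor of 2 or more for CYP2C9 at a 5 µM dose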;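 note: 0 = sulfaphenazole-blocked wells and 1 = vehicle-only wells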
PostGolgi ctrl: growth of the yeast control strain, post-Golgi counter-screen | efflux-deficient yeast background strain, growth absorbance A615, 16 h | inhibition, % at 10 µM | 98,000 compounds, 5% hits | AID 738
Starred values were filed as active, the others as inactive; nt = not tested or not shown. Shown are actives, neighbours in structure and some others; about 32% of the full set was active somewhere. Cut-off read from the data, not from the text of the source, unless noted: active = inhibition above about 30%; inactive = the rest.

SMILES	PostGolgi yeast	CYP2C19 act	CYP2C9 inhib	CYP2C19 inhib	CYP2C9 act	PostGolgi ctrl
CCNc1nc(N)nc(Oc2ccc(C(=O)OC)cc2)n1	7	1.1	-4	-7	1	8
CCOc1ccc(C(=O)NCC(=O)OC(C)C(=O)NCc2ccco2)cc1OCC (configuration not stated)	8	0.6	-6	44	1.1	-3
O=C(CN1C(=O)NC2(CCCCCC2)C1=O)N1CCN(S(=O)(=O)c2ccc(Cl)cc2)CC1	3	0.9	10	8	0.9	0
Cc1ccc(S(=O)(=O)N(CCC(=O)O)Cc2ccc(Cl)cc2)cc1	13	0.6	54*	37	0.5	-4
CCc1ccccc1-n1c(-c2ccncc2)n[nH]c1=S	6	0.3	68*	68*	0.3	8
C=C(C)COc1ccc(-c2nc(N)ncc2-c2ccc(OC)cc2)c(O)c1	5	0.6	52*	36	0.5	72*
CCSc1ncc(/C=N/Nc2ccc([N+](=O)[O-])cc2)n1C	-7	1	4	0	1	5
COc1ccc([N+](=O)[O-])cc1NCc1ccccc1C	-4	0.3	69*	68*	0.3	8
O=C1NCC(c2ccccc2)C1C(=O)N/N=C\c1ccc(-c2cccc(Cl)c2Cl)o1 (configuration not stated)	-5	0.9	59*	11	0.4	21
CC(=O)c1ccc(OCC(O)CN2CCN(CCO)CC2)cc1 (configuration not stated)	-10	1.1	23	-6	0.8	15
COc1cc(-c2nc3cnccc3n2C)cc(OC)c1OC	-2	1.1	2	-6	1	-7
COc1ccc(-c2nnn(CC(=O)N(Cc3cccs3)C(C)C(=O)NC3CCCC3)n2)cc1OC (configuration not stated)	-1	0.4	52*	57*	0.5	2
Cc1cc(C)cc(Nc2ncc3c(n2)CCCC3=O)c1	9	0.9	2	8	1	33*
C=CCn1cc(C(=O)NCc2cccnc2)c(=O)c2cc(S(=O)(=O)N(CC)CC)ccc21	-3	0.6	89*	43	0.1	5
Cc1ccc(CNC(=O)c2cnc(-c3ccccn3)nc2C(F)(F)F)cc1	-4	0.8	44	18	0.6	-8
CC1CC(C)CN(c2ncc3c(n2)CC(c2ccccc2Cl)CC3=O)C1 (configuration not stated)	-4	0.9	10	6	0.9	31*
Cn1c(=O)oc2cc(S(=O)(=O)N3CCCC(C(=O)N4CC=C(c5ccccc5)CC4)C3)ccc21 (configuration not stated)	1	0.3	-22	72*	1.2	-1
Cc1ccc(-n2ncc3c(=O)n(Cc4ccccn4)cnc32)cc1C	-1	1	8	0	0.9	13
O=C(C1CCC1)N1CCc2cc(S(=O)(=O)NCc3ccccn3)ccc21	-4	0.9	58*	14	0.4	2
Cn1cccc1P(=O)(c1cccn1C)c1cccn1C	-2	1.1	-15	-8	1.1	7
COc1cc2c(cc1OC)C(c1cccs1)CC(=O)N2 (configuration not stated)	1	1.1	4	-10	1	-2
Cc1ccc(N(C(=O)C2CCC(=O)N2)C2(C(=O)NC3CCCCC3)CCCCC2)cc1 (configuration not stated)	12	1	-12	0	1.1	6
O=C(C/C=N/OCc1ccc(F)cc1Cl)c1cnc(-c2ccccc2)s1	-4	0.5	45	53*	0.5	10
COc1ccc(C2=CSC(/N=C/c3ccc(F)cc3)=NN2)cc1	0	1	9	-1	0.9	-1
CCCCn1c2c(c3ccccc31)CCc1nonc1-2	nt	1.1	0	-5	1	nt
SMILES	PostGolgi yeast	CYP2C19 act	CYP2C9 inhib	CYP2C19 inhib	CYP2C9 act	PostGolgi ctrl
CC1(C)NC(=O)N(CCOc2cccc(Cl)c2Cl)C1=O	-4	0.1	32	87*	0.7	11
CCOC(=O)c1nnn(-c2nonc2-n2cccc2)c1CN1CCC(C)CC1	1	1.1	10	-8	0.9	14
Cc1cccc(NC(=O)C2CCCN(C(=O)Nc3ccccc3)C2)c1C (configuration not stated)	-7	0.7	23	27	0.8	-1
CCOC(=O)CSc1nc2ccccc2c(=O)n1C1CCCC1	1	0.8	36	16	0.6	28
COC(=O)C1=C(C)OC(N)=C(C#N)C1C1CCCCC1 (configuration not stated)	-8	0.2	54*	78*	0.5	7
Cc1n[nH]c(=S)n1/N=C/c1ccccc1OCc1ccc(Cl)cc1	-21	1.2	11	-22	0.9	24
CN(C)C(=O)N1CCC(C(=O)NCc2cccs2)CC1	-3	1.1	-20	-12	1.2	0
COc1ccc(Cc2nc(C(=O)Nc3ccccc3)cs2)cc1	-5	0.1	90*	88*	0.1	20
CCCCC(C)n1[nH]c(=O)cc1N (configuration not stated)	3	1	7	-2	0.9	-1
COCCCn1c(N)c(-c2nc3ccccc3n2C)c2nc3ccccc3nc21	10	0.3	66*	70*	0.3	73*
CCOC(=O)c1nnn(-c2nonc2N)c1CS(=O)(=O)c1ccccc1	10	0.4	37	63*	0.6	10
Cc1cc(C)nc(/N=C(/NC(=O)Nc2cccc(Cl)c2)Nc2ccccc2)n1	2	1	20	4	0.8	4
CCOC(=O)C1CCN(C(=O)CCNC(=O)c2cc(OC)c(OC)c(OC)c2)CC1	5	1.1	1	-13	1	1
Cc1ccc(C(=O)c2cc3c(cc2N)OCCO3)cc1	0	0.3	68*	67*	0.3	16
CSc1ccccc1NC(=O)c1cc(C(C)C)on1	0	1	-44	-2	1.4	17
C=CCn1c(COc2ccccc2)nnc1SCC(=O)Nc1ccc(S(N)(=O)=O)cc1	-2	0.6	51*	38	0.5	0
Cc1ccc(C)n1NC(=O)c1ccccc1O	19	0.8	45	19	0.6	8
Cc1cc(C(=O)Nc2c(C)nn(Cc3ccccc3Cl)c2C)no1	-7	0.9	32	13	0.7	-1
COC(=O)c1ccc(S(=O)(=O)NCCSc2nnc3c4ccccc4n(C)c3n2)cc1	2	0.3	95*	68*	0.1	21
CCOC(=O)C1CCCCN1Cc1ccc(F)c(Br)c1 (configuration not stated)	26	0.2	46	82*	0.5	0
CCOc1ccc(CC(=O)NNC(=S)Nc2ccccc2)cc1Br	5	0.5	72*	53*	0.3	-5
O=C(Cn1nnc(-c2ccccc2Cl)n1)N/N=C/c1ccc2c(c1)OCO2	14	0.9	-76	5	1.8	2
